Assay outcomes from PubChem BioAssay.
DT40 TDP1 no CPT = qHTS for Inhibitors of human tyrosyl-DNA phosphodiesterase 1 (TDP1): qHTS in cells in absence of CPT | DT40 Tdp1-/- hTDP1 cells, no CPT, ATP luminescence, 48 h | Potency, µM (series often up to 46.2 µM), for inactives: top-dose activity change, negative = growth inhibition, usual class: inhibitors | hit rate 15% among 420,000 | AID 686978, 2013; further: potency means the concentration at half of the fitted maximal effect; nearly all actives have a fitted effect of over 55% in size
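Readout: luminescence from CellTiter-Glo after 30 min in the dark at RT. Cells: DT40 Tdp1-/- with stable hTDP1, 400/well. Exposure: compounds alone, ≥48 hr, 37 °C.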
HT1080-NT tox = kills 2HG-producing HT-1080-NT fibrosarcoma cells | HT-1080-NT fibrosarcoma viability, CellTiter-Glo ATP luminescence, 48 h | Potency, µM (top dose mostly 46.1 µM), without a hit: at the highest dose activity, negative = less viability, most hits filed as cytotoxic | hit rate 1.6% among 360,000;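 further: NT is the 2HG producing partner of a matched IDH1 knockdown line; potency means the concentration at half of the fitted maximal effect; 0% = DMSO-treated cells and -100% = media-only wells without cells; nearly all actives have a fitted effect of over 55% in size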
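750 cells/well, RPMI + 5% FBS; 2 h settle, compound pin-transfer, 48 h at 37 degrees C. CellTiter-Glo 10 min RT, luminescence. Normalized to DMSO and media-only wells.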
TDP1 cell CPT = growth inhibition of DT40 Tdp1-/-;hTDP1 cells with camptothecin (screen for TDP1 inhibitors). chicken DT40 Tdp1-/-;hTDP1 cells + 20 nM CPT, ATP luminescence, 48 h. Potency, µM (titrated, usually from 46.2 µM), without a hit: at the highest dose activity change, negative = growth inhibition, most hits filed as inhibitors. hit rate 12% among 420,000. AID 686979; further: potency means the concentration at half of the fitted maximal effect; nearly all actives have a fitted effect of over 55% in size
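Cell growth measured by CellTiter-Glo luminescence after a minimum 48 h, 37 C compound exposure with 20 nM CPT in Tdp1-knockout DT40 cells stably expressing hTDP1, seeded 400/well; qHTS titration format.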
HT1080 IDH1KD tx = kills HT-1080 cells with IDH1 knockdown; HT-1080 IDH1 knockdown viability, ATP luminescence, 48 h; Potency, µM (series often up to 46.1 µM), for inactives: top-dose activity, negative = toxicity, usual class: cytotoxic; hit rate 2% among 360,000;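 further: potency means the concentration at half of the fitted maximal effect; 0% = DMSO wells and -100% = cell-free medium wells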
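In this qHTS, HT-1080 cells depleted of IDH1 are exposed for 48 h at 37 °C to compound titrations. Toxicity is scored from CellTiter-Glo luminescence, with DMSO as full viability and medium alone as none.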
IL1B secr inh = blocks inflammasome-driven IL-1 beta release; THP-1 LPS/ATP IL-1B secretion, AlphaLISA, 16 h; hits give low values; hit rate 4.7% among 360,000; activity change, % at 57.5 µM; in the data active means activity change below about -50%; inconclusive means mostly about -30% to -49%
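Secreted IL-1B measured by AlphaLISA bead assay after 16 h compound exposure of THP-1 cells; compounds (final up to 57.5 uM) added 1 h before LPS (250 ng/mL) and ATP (1.25 mM) stimulation; lower signal means less secretion.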
* hit, by the source's call; ? = inconclusive; / = no result shown. The list is not random: actives were taken first. Their share in the collection is about 19%. Unless noted, the call rests on the fitted dose curve; in most records, active means well fitted curve in the direction sought with a large enough effect; inconclusive means small, poorly fitted or top-dose-only effect, or another doubt; inactive means no such curve, though single readings can be large; an effect the other way counts as inactive or inconclusive. Unless noted, on the % scale 0 is the no-effect control and ±100 the full control effect.

SMILES	DT40 TDP1 no CPT	HT1080-NT tox	TDP1 cell CPT	HT1080 IDH1KD tx	IL1B secr inh
O=C(N/N=C\c1cccc(Cl)c1)c1n[nH]c2c1CCCC2	-26.9%	-5.9%	4.0%	-29.2%	?
Cc1ccc(Nc2nc(N)nc(CSc3nc4ccccc4s3)n2)cc1	?	?	?	?	-70.4*
COCCN1C[C@@H](CO)O[C@@H](n2cnc3c(NC4CCC4)ncnc32)C1	5.3%	10.9%	15.1%	3.0%	-10.8
COc1cc2c(cc1NS(=O)(=O)N1CCCCC1)oc1ccccc12	?	?	?	?	-8.4
COc1ccc(C(=O)Nc2cc(OC)c(Cl)cc2Cl)cc1	23.1µM*	-18.0%	2.5%	-4.4%	9.9
Cc1cc(C(=O)Nc2cccc3ccccc23)c(C)o1	-22.2%	6.1%	23.1µM*	-0.2%	-11.2
O=C1CN(C(=O)c2cc(Br)c(Br)s2)c2ccccc2N1	13µM*	?	?	20.6µM*	19.4
COC(=O)c1ccc2c(=O)n(CCCCCC(=O)O)c(=O)[nH]c2c1	-9.8%	0.2%	-6.0%	-4.6%	-7.5
CCN(CC)S(=O)(=O)c1cccc(C(=O)Nc2ccc(C#N)cc2)c1	8.2µM*	-1.6%	?	-18.6%	-15.5
Cn1cc(S(=O)(=O)N2CCCCCC2)cc1C(=O)NCc1ccc(F)cc1	?	/	-24.8%	/	/
O=C(NC(Cc1nn[nH]n1)C(=O)OCc1ccccc1)OCc1ccccc1 (centres undefined)	-19.6%	-9.9%	5.7%	-2.9%	6.6
Cc1nc2c(C)cccn2c1/C(O)=C1\C(=O)C(=O)N(CCN(C)C)C1c1cccs1 (centres undefined)	-11.9%	-4.5%	6.6%	-2.8%	-6.1
O=C(Nc1nc2c(s1)CCCC2)c1ccc(Br)o1	14.6µM*	-10.0%	?	-18.2%	-18.2
Cc1ccc(CNc2nc3cc(-c4ccccc4)sc3c(=O)n2C)c(C)c1	-25.3%	-3.2%	16.4µM*	0.0%	7.2
COc1ccc(-c2cc(-c3ccccc3)n[nH]2)c(O)c1	-19.8%	-7.1%	-10.3%	-19.8%	-92.7*
CCCc1nc(SCc2cccnc2)c2c(=O)n(C)c(=O)n(C)c2n1	16.4µM*	-1.6%	?	-2.6%	56.6
CCN1CCN(c2ncnc3c2cnn3-c2ccc(F)cc2)CC1	?	/	-21.7%	/	/
O=S(=O)(Nc1cccc(S(=O)(=O)N2CCCC2)c1)c1ccc(Cl)s1	-6.1%	0.3%	-17.4%	3.2%	36.0
Cc1ccc(S(=O)(=O)/N=C(\N)c2ccc(Cl)cc2)cc1	?	-13.0%	-23.5%	-8.1%	-4.0
Cc1cc(Cl)ccc1NC(=O)C1CCCN1S(=O)(=O)c1ccc2c(c1)CCCC(=O)N2 (centres undefined)	8.2µM*	/	14.6µM*	/	/
CCOc1ccc(CCNC(=O)Cn2nc(C)n3cccc3c2=O)cc1OCC	-23.7%	5.0%	-6.7%	0.0%	0.3
Cc1c(C(=O)N2CCCCC2CCN2CCCC2=O)oc2c(F)cccc12 (centres undefined)	-25.7%	-2.7%	?	-2.6%	-16.8
O=C(CCCn1c(=O)c2cccn2c2cccnc21)N1CCN(c2ccccc2F)CC1	5.4%	24.5%	-0.8%	?	-0.3
COC(=O)[C@H](C(C)C)N(Cc1ccccc1)S(=O)(=O)CCN1CCCC1	?	-2.8%	?	-6.0%	-6.1
COc1ccc(S(=O)(=O)n2c(C)nc3ccccc32)cc1C	-6.8%	3.6%	-15.4%	-0.7%	2.5
COc1ccc(CNCc2ccc3c(c2)OCO3)cc1Br	16.4µM*	2.0%	?	-1.7%	-23.1
CCCCn1c(CNC(=O)c2cccs2)nc2ccccc21	?	7.6%	-12.6%	-7.4%	4.8
O=C(Nc1ccc(NC(=O)c2ccco2)c(Cl)c1)c1ccccc1	23.1µM*	2.4%	?	13.7%	?
